In the library only some 2.1% were active in any assay of this set; here they are far more common.
ROMK primary: modulates human ROMK potassium channel activity; P48048; Tet-inducible ROMK, thallium flux fluorescence; actives lie on both sides; B-score at 10 µM; 130,000 tested, 2% active; AID 1918;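 active = signal ratio slope over the read window, or its plate-corrected B-score, at least 3 SD from the plate mean, either direction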;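 note: B-score of the F/F0 ratio slope over 7 to 12 s after thallium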
Target sequence (P48048 whole entry, looked up): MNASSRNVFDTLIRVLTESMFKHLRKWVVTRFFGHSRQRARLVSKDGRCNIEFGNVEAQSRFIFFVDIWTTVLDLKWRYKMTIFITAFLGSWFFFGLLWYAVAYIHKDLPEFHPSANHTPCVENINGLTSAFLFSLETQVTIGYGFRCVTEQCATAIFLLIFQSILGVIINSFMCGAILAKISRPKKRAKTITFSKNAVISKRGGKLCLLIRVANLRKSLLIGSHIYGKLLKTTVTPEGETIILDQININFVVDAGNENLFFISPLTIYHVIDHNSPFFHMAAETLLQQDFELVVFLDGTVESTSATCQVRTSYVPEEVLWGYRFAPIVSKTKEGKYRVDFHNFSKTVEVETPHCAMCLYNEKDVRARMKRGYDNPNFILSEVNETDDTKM
m-calpain inh: calpain II (pig) inhibition. purified calpain II, fluorogenic peptide substrate, 30 min. inhibition, % at 16 µM. 220,000 tested, 0.37% active. AID 1236;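 active = inhibition above about 50%, limit read from the data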
Arbovirus anti: blocks arbovirus infection | arbovirus infection cell-based antiviral screen | 200,000 tested, 0.37% active | inhibition, % at 10 µM; in the data active = inhibition above about 30%
HSV augment: HSV replication enhancement; AID 1956; 220,000 tested, 0.005% active; HSV replication augmentation in cells, fold increase; maximum fold increase; in the data active = maximum fold increase above about 1.5; inconclusive = no clear call, values can overlap the other calls; tested in PC3 cells
Efa HMGR inh: E. faecalis class II HMG-CoA reductase inhibition | AID 1066 | 190,000 tested, 0.41% active | purified E. faecalis HMGR, NADPH absorbance 340 nm kinetic | inhibition, % at 10 µM;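 active = inhibition above a set limit, the median over all tested compounds plus 3 SD, cut at about 9.5% in these data; inconclusive = no clear call, values can overlap the other calls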;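 note: enzyme runs in reverse so mevalonate oxidation gives rising NADPH absorbance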
ROMK retest: retested hit modulating human ROMK potassium channel | shares compounds with ROMK primary | ROMK thallium flux, fluorescence ratio; hits give low values | normalized thallium flux (F/F0 slope) at 10 µM | 3,000 tested, 54% active | AID 1917;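 active = Flux at 10 µM at least 3 SD below or above vehicle control mean in one or both replicates; inconclusive = no clear call, values can overlap the other calls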
Hits are given with their value; 0 = inactive; ? = inconclusive; - = no result shown.

SMILES	ROMK primary	m-calpain inh	Arbovirus anti	HSV augment	Efa HMGR inh	ROMK retest
[O-]/[N+](=C\c1ccncc1)c1ccccc1	-	0	0	-	0	0
Cc1cccc(NC(=O)C(C)OC(=O)c2ccccc2NS(=O)(=O)c2cc(C)c(C)c([N+](=O)[O-])c2)c1 (configuration not stated)	-3	0	0	0	0	0.061
CCOC(=O)c1c(C)oc(NC(=O)CCl)c1C(=O)OCC	0	0	0	0	0	-
COc1ccc(OC)c(C2NC(=S)NC3=C2N2CCC3CC2)c1 (configuration not stated)	3	0	0	0	0	0
C=CCN1C(c2cccc(C(F)(F)F)c2)=CS/C1=C(/C#N)c1nnc(N2CCOCC2)n1-c1ccccc1	-4.6	0	0	0	0	0.047
Cc1ccc(C2CC(c3cccs3)=NN2C(=O)c2ccco2)o1 (configuration not stated)	-5.54	51.4	0	0	0	?
CNc1ccc(/C=C(\C#N)c2ccccn2)cc1[N+](=O)[O-]	0	0	0	0	0	-
CCOC(=O)CNC(=O)CSc1nnc(NC(=O)c2ccccc2Cl)s1	-	0	0	0	0	-
CC(C)CN(Cc1cc(=O)oc2cc3c(cc12)CCCC3)CC(C)C	-	0	-	0	-	-
O=C1Nc2ccccc2OCc2c1cccc2[N+](=O)[O-]	3.5	0	0	0	0	0.1
COc1ccc(N(C(=O)CCl)C(C)(C(=O)Nc2c(C)cccc2C)c2ccccn2)cc1 (configuration not stated)	0	0	0	0	0	-
Cc1csc(SCC(=O)Nc2ccccc2[N+](=O)[O-])n1	-18.7	0	0	0	0	?
CCOC(=O)C1C(c2ccc(O)c(O)c2)NC(=S)NC1(O)C(F)(F)F (configuration not stated)	0	0	0	0	0	-
COc1cc(OCC(N)=O)cc(OC)c1OC	0	0	0	0	0	-
Cn1nnnc1SCC(=O)Nc1ccc(S(=O)(=O)N2CCOCC2)cc1	-	0	-	0	-	-
CCOC(=O)c1oc2nc3c(cc2c1N)COC(C)(C)C3	3.5	0	0	0	0	0
Cc1ccc(C(C)C)c(OCC(=O)NN=C(CCl)CCl)c1	-4.6	0	-	0	-	0.06
COc1ccc(-c2cc(C(=O)Nc3cc(C)nn3-c3ccccc3)no2)cc1OC	3.7	0	0	0	0	0
COc1ccc(C2CC(C(F)(F)F)n3ncc(C(=O)Nc4c(C)n(C)n(-c5ccccc5)c4=O)c3N2)cc1 (configuration not stated)	-6.1	0	0	0	0	0
O=C(N/N=C/c1cn(-c2cccs2)nc1-c1ccccc1)c1ccc(O)cc1	-3.51	0	0	0	0	0.0589
O=C(Nc1ccc(S(=O)(=O)N2CCCCC2)cc1)c1ccc(CN2CCOCC2)cc1	-	0	0	0	0	0.0594
O=C(/C=C\c1ccccc1OC(=O)c1ccccc1F)c1cc2ccccc2o1	-	0	0	0	0	-
COc1cc(OC)cc(C(=O)N[C@H](C(=O)OCC(=O)N2CCc3ccccc32)C(C)C)c1	0	0	0	0	0	-
CC(C(=O)NC1CCCc2ccccc21)N1CCN(Cc2ccc3c(c2)OCO3)CC1 (configuration not stated)	-2.95	0	0	0	0	0.0584
Cc1ccc2c(c1)c1c3n2CCCNC3CCC1 (configuration not stated)	-2.09	0	0	0	0	0.0604
SMILES	ROMK primary	m-calpain inh	Arbovirus anti	HSV augment	Efa HMGR inh	ROMK retest
O=[N+]([O-])c1ccc(S(=O)(=O)CC(CN2CCCCC2)N2CCCCC2)cc1 (configuration not stated)	-4.77	0	0	0	0	0.0529
CC1=NN(c2ccccc2)C(=O)/C1=C/c1cccs1	-3.44	0	0	0	0	0.0482
CC(C)(C)c1nc(Sc2ccc([N+](=O)[O-])cn2)n[nH]1	-	0	-	0	-	-
CC(=O)NCCc1nc2ccccc2n1Cc1cc(C)ccc1C	0	0	-	0	-	-
Cc1ncc([N+](=O)[O-])n1Cc1cccc(F)c1	0	0	0	0	0	-
CC(NC(=O)C(=O)N/N=C\c1cccc([N+](=O)[O-])c1)c1ccccc1 (configuration not stated)	0	0	0	0	0	-
CC1(C)CC(=O)C(C=Nc2ccc(NC3=C(C#N)C(=O)CC(C)(C)C3)cc2)=C(O)C1	0	0	0	0	0	-
O=C(C1=NNC2C(=O)N(c3ccccc3)C(=O)C12)c1nc(Cl)ccc1Cl (configuration not stated)	0	0	0	0	0	-
COc1ccc(NC(=O)/C(C#N)=C/c2ccc(Sc3nncn3C)c([N+](=O)[O-])c2)cc1	-6.48	0	0	0	0	0.0364
COc1ccccc1OCc1ccc(C(=O)N(C)C)o1	-	0	0	0	0	0
CCOc1ccc2nc(NCCCNC(=O)c3cc(OC)c(OC)c(OC)c3)c(C#N)cc2c1	-	0	-	0	-	0
CCOC(=O)c1c(NC(=O)CSc2nc3ccccc3o2)sc(C(C)=O)c1C	-3.3	0	0	0	0	0.059
CCOCCCNC(=O)c1cc2sc(Cl)cc2n1CC	3.1	0	0	0	0	0
O=C1CC(SC2=NCCS2)C(=O)N1c1cccc(Cl)c1Cl (configuration not stated)	0	0	0	0	0	-
O=C1c2ccccc2C(=O)N1c1ncn[nH]1	-	0	-	0	-	-
Cc1cc(=O)n2c(n1)SCOC2	-	0	-	0	-	-
Cc1cc(NC(=O)c2noc3c2CCc2ccccc2-3)n(-c2ccccc2)n1	-	0	0	0	0	0
C/C(=N/NC(=O)COc1cc(C)ccc1C(C)C)C(=O)O	0	0	0	-	0	-
Oc1c(Cl)cc(Cl)cc1C=Nc1ccc(Br)cc1	-	0	0	0	0	-
O=S(=O)(c1cnc(Cl)c(Br)c1)N1CCN(c2ncccn2)CC1	-	0	-	0	-	-
Cc1ccc(C(=O)C(c2ccccc2)N2Cc3ccccc3C2=N)cc1 (configuration not stated)	-3.03	0	0	0	0	0.0537
CN1C(=O)C2(c3ccccc31)c1c(oc3ccccc3c1=O)C(=O)N2CCCO (configuration not stated)	-	0	-	0	-	-
CCCCC1CCC(c2nc(-c3cccnc3)no2)CC1 (configuration not stated)	-	0	0	0	0	0
CCCCNC(=O)C(=O)NCCCn1ccnc1	0	0	0	0	0	-
CCOC(=O)c1ccc(-c2ccc(/C=N/NC(=O)Cc3nnc(N)s3)o2)cc1	-12	0	-	0	-	0
SMILES	ROMK primary	m-calpain inh	Arbovirus anti	HSV augment	Efa HMGR inh	ROMK retest
Cc1nn(Cc2ccccc2)c2c1C(c1ccc(Cl)cc1)C(C#N)=C(N)O2 (configuration not stated)	-2.86	0	0	0	0	0.0588
Cc1cc2ccccc2n1CCNC(=O)c1cccs1	-	0	0	0	0	0.0685
O=C1c2ccccc2NC(c2ccccn2)N1c1ccccc1F (configuration not stated)	-	0	0	0	0	-
COc1ccc2[nH]c(CN3CCN(CC(C)C)C(CCO)C3)c(C)c2c1 (configuration not stated)	0	0	0	0	0	-
NS(=O)(=O)c1ccc(CCNS(=O)(=O)c2ccc(Cl)nc2)cc1	-	0	-	0	-	-
Fc1ccc(-c2cnn3c(-c4cccs4)ccnc23)cc1	-2.27	0	0	0	0	0.063
O=C(CC(NC(=O)C(F)(F)F)c1ccccc1)Nc1nnc(CCc2ccccc2)s1 (configuration not stated)	-	0	0	0	0	-
O=C(Oc1cccc([N+](=O)[O-])c1)N1CCCCC1	0	0	0	0	0	-
CNC(=O)c1nnsc1S(=O)(=O)c1ccc(Cl)cc1	-5.61	0	0	0	0	0.0533
CCOC(=O)C(=Cc1ccc(-n2cncn2)cc1)C(=O)OCC	-5.08	0	0	0	0	0.0625

Assay outcomes from PubChem BioAssay.
